Screening results from PubChem.
JMJD2A Tudor = JMJD2A Tudor domain (human) inhibition. AlphaScreen JMJD2A-Tudor / H3K4me3 peptide binding. 390,000 tested, 4.4% active. Potency, µM (highest dose often 114 µM), without a hit: at the top dose activity change, negative = inhibition, usual class: inhibitors. O75164; further: on the % scale 0 is the no-effect control and ±100 the full control effect; nearly all actives have a fitted effect of over 50% in size
HP1b binding inh = HP1-beta chromodomain-methylated histone interaction inhibition. AlphaScreen HP1-beta / biotin-H3K9me3 peptide binding. Potency, µM (doses to about 114 µM), inactives show at the highest dose activity change, negative = inhibition, most hits filed as inhibitors. 390,000 tested, 0.56% active. AID 540317; further: nearly all actives have a fitted effect of over 70% in size
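Compound inhibition of the preformed complex between 50 nM HP1-beta and 50 nM biotinylated H3K9me3 peptide was read by AlphaScreen. Buffer was PBS pH 7.4 with 0.01% Tween-20. Incubations ran 30 min at room temperature, with 10 ug/mL donor/acceptor beads.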
G9a block = G9a (human) methyltransferase inhibition | Q96KQ7 | G9a H3K9 monomethylation, AlphaScreen, 2 h | Potency, µM (titrated, usually from 102 µM), without a hit: top-dose activity, negative = inhibition, actives largely listed as inhibitors | 350,000 tested, 8.8% active | AID 504332; further: on the % scale 0 is the no-effect control and ±100 the full control effect; nearly all actives have a fitted effect of over 75% in size
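Signal arises when biotinylated H3K9 peptide, once monomethylated, bridges streptavidin donor and antibody-captured acceptor beads. Enzyme at 20 nM was preincubated 15 min with test compounds; peptide 500 nM and SAM 20 uM then reacted for 2 h.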
ALOX12 inh = inhibitors of human 12S-lipoxygenase ALOX12; Potency, µM (titrated, usually from 108 µM), for the others: at the top dose activity change, negative = inhibition, most hits filed as inhibitors; 580,000 tested, 1.1% active; P18054; purified 12hLO, xylenol orange hydroperoxide absorbance; AID 1671190; further: on the % scale 0 is the no-effect control and ±100 the full control effect
Target sequence (P18054 whole entry, looked up): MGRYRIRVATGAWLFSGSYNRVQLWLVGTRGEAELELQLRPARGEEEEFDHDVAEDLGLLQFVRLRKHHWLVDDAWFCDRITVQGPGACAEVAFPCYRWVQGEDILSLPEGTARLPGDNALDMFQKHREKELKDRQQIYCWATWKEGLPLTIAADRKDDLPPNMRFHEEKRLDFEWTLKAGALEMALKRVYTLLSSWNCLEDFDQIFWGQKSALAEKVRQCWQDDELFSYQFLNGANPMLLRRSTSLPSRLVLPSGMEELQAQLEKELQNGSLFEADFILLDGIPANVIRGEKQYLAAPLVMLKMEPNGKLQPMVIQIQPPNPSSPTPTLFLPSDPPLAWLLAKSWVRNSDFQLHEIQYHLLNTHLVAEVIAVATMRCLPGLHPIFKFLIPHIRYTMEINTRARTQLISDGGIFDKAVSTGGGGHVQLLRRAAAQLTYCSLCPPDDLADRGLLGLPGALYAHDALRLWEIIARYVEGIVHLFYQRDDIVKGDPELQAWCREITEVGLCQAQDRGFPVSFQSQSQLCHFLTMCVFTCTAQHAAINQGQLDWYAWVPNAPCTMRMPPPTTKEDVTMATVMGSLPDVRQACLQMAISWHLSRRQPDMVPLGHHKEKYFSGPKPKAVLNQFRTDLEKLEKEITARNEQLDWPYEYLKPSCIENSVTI
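Purified human 12hLO at 150 nM in 25 mM Hepes, 0.01% Triton X-100, pH 7.0, preincubated 15 min at room temperature with compound. Reaction started with 40 uM arachidonic acid, 30 min at room temperature. Hydroperoxide measured by Fe-xylenol orange, 573/405 nm absorbance ratio.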
PLK1 PBD inh = PLK1 (human) polo-box domain binding inhibition. P53350. Plk1 PBD binding of FITC phosphopeptide, fluorescence polarization. Potency, µM, without a hit: max response, negative = inhibition, most hits filed as inhibitors. 360,000 tested, 2.8% active. AID 720504; further: series mostly up to about 57 µM; on the % scale 0 is the no-effect control and ±100 the full control effect; nearly all actives have a fitted effect of over 65% in size
BAZ2B block = blocks human BAZ2B | Q9UIF8 | AlphaScreen BAZ2B-H3K14Ac peptide displacement | Potency, µM (highest dose often 114 µM), inactives show top-dose activity change, negative = inhibition, most hits filed as inhibitors | 360,000 tested, 4.4% active | AID 504333; further: on the % scale 0 is the no-effect control and ±100 the full control effect; nearly all actives have a fitted effect of over 60% in size
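AlphaScreen luminescence quantifies BAZ2B engagement of H3K14Ac peptide; the protein and biotinylated peptide are both at 50 nM final, buffer PBS pH 7.4 with 0.01% Tween-20, all steps at room temperature.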
* hit, by the source's call; u = inconclusive; x = no result shown; ! = not confirmed by another sample; [ ] = dose if it differs, or a comment. Compounds with a hit are over-represented: about 9% of the library has one in this group of screens. The call rests on the fitted dose curve; in most records, active means well fitted curve in the direction sought with a large enough effect; inconclusive means small, poorly fitted or top-dose-only effect, or another doubt; inactive means no such curve, though single readings can be large; an effect the other way counts as inactive or inconclusive. Potency means the concentration at half of the fitted maximal effect.

SMILES | JMJD2A Tudor | HP1b binding inh | G9a block | ALOX12 inh | PLK1 PBD inh | BAZ2B block
CCC(C)n1c(O)c(C=NC(C)c2ccccc2)c(=O)[nH]c1=S (stereo unspecified) | u | 9% | x | 100% | 2% | -22%
CCN(CC)c1ccccc1 | 6% | 63% | 0%[0.501 µM] | -3% | -1% | 30%
Cc1cc(/C=C2\C(=O)NC(=O)N(c3ccc(Br)cc3)C2=O)c(C)n1C | -8% | 22% | u | u | -2% | 29%
NC(=O)Cn1cc(C=C2C(=O)NC(=O)NC2=O)c2ccccc21 | -25% | 14%[57 µM] | u | -12% | u | u
COc1cc(/C=C/[N+](=O)[O-])ccc1O | u | u | 6.3µM* | 349% | 19µM* | 45µM*
O=C1NC(=S)N(Cc2ccco2)C(=O)/C1=C\c1cccs1 | x | x | 3.2µM* | x | x | x
Cc1ccc(CC(=O)N2CCN(Cc3ccccc3)CC2)cc1 | -10% | 58% | -52% | -11% | -15% | -21%
CCCc1[nH][nH]c(=O)c1C(c1ccc(Cl)cc1)C(C#N)C#N (stereo unspecified) | u | 15% | u | u | 21µM* | -6%
CN(C)c1ccc(NC(=O)CN2C(=O)CN=C(c3ccccc3)c3ccccc32)cc1 | 56µM* | u | x | 0% | -9% | 40µM*
Cc1cc(C(=O)OCC(=O)Nc2ccccc2Br)c(C)n1C(C)C | x | x | x | -6% | x | x
COc1cc(CC2(CCc3ccncc3)C(=O)N(C)C(=O)N(C)C2=O)cc(OC)c1OC | -16% | 20% | 22µM* | 0% | 0% | -15%
COc1cc(C(=O)N/N=C/c2ccc(OC(=O)N3CCOCC3)cc2)cc(OC)c1OC | -18% | 7% | u | 4% | 2% | -1%
COC12C(COC(N)=O)C3=C(C(=O)C(C)=C(N)C3=O)N1CC1C2N1C (stereo unspecified) | u | 31% | 50µM* | 31% | -1% | -33%
COC(=O)C1=Nc2ccccc2/C1=C\c1c(O)n(C)c(=O)n(C)c1=O | -7% | 42% | u | 1% | 4.7µM* | -22%
NC(=O)CS(=O)C(c1ccccc1)c1ccccc1 (stereo unspecified) | x | x | 51%[59 µM] | x | x | -5%
COc1ccc(/C=C2\C(=O)NC(=O)N(Cc3ccccc3)C2=O)c(OC)c1OC | -14% | 17% | x | u | 12µM* | -16%
Cc1cc(/C=C2/C(=O)NC(=O)N(c3ccc(Br)cc3)C2=O)c(C)n1C | -12% | 9% | -4% | 227% | -6% | -8%
CC(=O)N1CCC2(CC1)CC(=O)c1cc(OCC(=O)N3CCN(C)CC3)ccc1O2 | -4% | 8% | x | -13% | -10% | 7%
Cc1ccsc1C(=O)C1CCCN(Cc2cc3ccccc3o2)C1 (stereo unspecified) | -9% | 49% | 11%[59 µM] | -16% | -15% | -20%
O=C(NC1CCCCC1)Oc1cc2oc(=O)sc2cc1Cl | -27% | 39% | 40µM* | u | 2.7µM* | -27%
COc1ccc2c(c1)C1(CCN(C(=O)c3ccccc3Br)C1)C(=O)N2 (stereo unspecified) | x | x | x | 32µM* | x | x
O=C(NC1CCCCC1)N1Cc2ccc(Br)cc2-n2nncc2C1 | x | x | x | -1% | x | x
CCOc1cc(CNCCc2ccccc2F)ccc1OC | 45µM* | -36% | 8.9µM* | u | -5% | 40µM*
O=C(Nc1ccc(Cl)cc1C(=O)c1ccccc1Cl)c1ccco1 | -5% | 23% | 10%[12.7 µM] | 1% | -5% | 2%
Cc1cccc(N=C2c3cc([N+](=O)[O-])ccc3-c3c2cc([N+](=O)[O-])cc3[N+](=O)[O-])c1 | 3.5µM* | 2.8µM* | x | -8% | -2% | x
SMILES | JMJD2A Tudor | HP1b binding inh | G9a block | ALOX12 inh | PLK1 PBD inh | BAZ2B block
COc1cc2c(cc1OC)C(C(=O)N1CCC3(CC1)OCCO3)C(c1ccccc1F)N(C)C2=O (stereo unspecified) | 3%[57.1 µM] | 20% | 0.79µM* | 0% | -6% | 3%
COc1cc(CN2C(=O)NC(=O)C3(Cc4cc(C)ccc4N(C)C3)C2=O)cc(OC)c1 (stereo unspecified) | -32% | 23% | u | -8% | -23% | -35%
Cc1ccc(S(=O)(=O)N[C@@H](CCCCN)C(=O)CCl)cc1 | u | 59% | 28µM* | u | u | x
Clc1ccccc1CN1CCN(c2cccc3[nH]ccc23)CC1 | u | u | 28µM* | x | 0% | 40µM*
O=P(NS(=O)(=O)c1ccccc1)(Oc1ccccc1)Oc1ccccc1 | u | 25% | 56µM* | 15% | -8% | -39%
CCOC(=O)[C@]12Cc3cc(C)ccc3[C@H]1N(Cc1ccccc1)C(=O)c1cc(F)c(F)cc12 | x | x | x | 0% | 11µM* | x
C=Cn1ccnc1P(=S)(c1c(C)nn(-c2ccccc2)c1C)c1nccn1C=C | -23% | 28% | 50µM* | -16% | 2% | -35%
CN(C)c1ccc(/C=C2/C(=O)NC(=O)N(Cc3ccco3)C2=O)cc1 | -35% | -7% | u | -29% | 1.9µM* | -31%
COc1cc(CN2CCN(C(=O)Cc3ccccc3)CC2)cc(OC)c1OC | 7.1µM* | u | 25µM* | u | 0% | u
COCCNC(=O)Cn1cc(/C=C2\C(=O)NC(=O)N(c3cccc(C)c3C)C2=O)c2ccccc21 | -8% | 47% | u | -55% | 3.8µM* | -2%
O=C(NC1CCCCC1)N1C[C@H]2C[C@@H](C1)c1cccc(=O)n1C2 | 1% | 45% | 2% | -2% | 0% | 5%
COc1ccc(CCn2c(O)c(C=NCCCO)c(=O)[nH]c2=O)cc1OC | 2% | 30% | 6%[59 µM] | 204% | 2% | 2%
Cc1ccccc1-c1ccc2n1Cc1cnnn1-c1ccccc1-2 | 50µM* | u | x | 7% | -8% | x
O=C1CC2OCC=C3CN4CCC56c7ccccc7N1C5C2C3CC46O (stereo unspecified) | x | x | x | -9% | x | x
COc1cccc(N2CCN(C(=O)C3CCCN(S(=O)(=O)c4ccc5c(c4)oc(=O)n5C)C3)CC2)c1 (stereo unspecified) | -19% | 8% | -7% | 9% | 0% | -14%
ClC1=CCC2CN(CCN3CCCCC3)CC2C1 (stereo unspecified) | -8% | 23% | 79µM* | -16% | -5% | 5%
COc1ccc(OC)c(-n2c(O)c(/C=C3\C(C)=Nc4ccccc43)c(=O)[nH]c2=O)c1 | -20% | 6% | 50µM* | u | u | -37%
